Bioassay records as filed in PubChem.
USP2a block = USP2a (human) protease inhibition; actives 0.01% (n = 330,000); AID 463254; Potency, µM (top dose mostly 38.3 µM), hits mostly inhibitors; USP2 core, Ub-CHOP2 coupled fluorogenic reporter, 485/531
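Deubiquitinase activity read as fluorescence (485/531 nm) after Ub-CHOP2 cleavage activates the enterokinase reporter on its substrate; USP2 core 10nM, Ub-CHOP2 and substrate 25nM each, 30min compound preincubation then 60min RT; data normalized to NEM, curves fitted.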
Integrin act MD = integrin-mediated muscular dystrophy alleviation activation; alpha7betagal myoblasts, beta-gal FDG fluorescence, 48 h; Potency, µM (doses to about 38.3 µM), actives largely listed as activators; actives 0.064% (n = 350,000); further: nearly all actives have a fitted effect of over 60% in size
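alpha7betagal+/- myoblasts (passage 13, 250/well) treated 48 h at 37C with compounds at 1:260 dilution of DMSO stock. Lysed, then beta-galactosidase activity read as FDG fluorescence (ex 480/em 540) after 30 min, with pre-read for autofluorescence.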
PKM2 activator = activators of human pyruvate kinase M2; Potency, µM (titrated, usually from 57.5 µM), actives largely listed as activators; AID 1631; P14618; purified PKM2, Kinase-Glo ATP luminescence, activation; response scale: 0% is enzyme alone, no compound; actives 0.34% (n = 260,000); further: nearly all actives have a fitted effect of over 55% in size
Target sequence (P14618 whole entry, looked up): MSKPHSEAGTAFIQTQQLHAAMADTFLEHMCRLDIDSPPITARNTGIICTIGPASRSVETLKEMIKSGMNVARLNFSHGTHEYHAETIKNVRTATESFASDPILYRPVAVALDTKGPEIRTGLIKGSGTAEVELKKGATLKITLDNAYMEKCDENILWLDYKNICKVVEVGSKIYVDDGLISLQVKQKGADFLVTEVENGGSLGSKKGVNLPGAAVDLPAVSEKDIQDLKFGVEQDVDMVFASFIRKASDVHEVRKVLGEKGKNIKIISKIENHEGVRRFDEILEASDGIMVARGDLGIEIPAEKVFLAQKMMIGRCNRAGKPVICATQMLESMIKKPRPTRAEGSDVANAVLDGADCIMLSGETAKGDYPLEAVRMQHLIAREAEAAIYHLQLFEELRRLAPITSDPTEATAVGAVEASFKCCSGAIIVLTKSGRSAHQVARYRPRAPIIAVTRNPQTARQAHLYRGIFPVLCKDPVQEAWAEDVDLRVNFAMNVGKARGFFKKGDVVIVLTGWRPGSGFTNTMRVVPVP
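Kinase-Glo luminescence reports ATP generated from ADP (0.1 mM) and PEP (0.5 mM) by purified hPK-M2 after 1 h at room temperature, pH 7.2 imidazole buffer; intermediate enzyme activity allows detecting inhibitors and activators.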
Pin1 inh = human Pin1 inhibition. Potency, µM (top dose mostly 115 µM), most hits filed as inhibitors. actives 0.009% (n = 390,000). Pin1 FP peptide displacement, HiFluor488, 10 min. Q13526; active means well fitted inhibition curve with a large enough effect in the polarisation, with a control signal flat, not every such curve was filed as active; inconclusive means small, poorly fitted or top-dose-only effect, or effect the other way, or a change in a side signal; inactive means no such curve, though single readings can be large or run the other way; the % refers to the polarisation
ClpP mod = qHTS Assay for Activators of ClpP | ATP-dependent Clp protease proteolytic subunit (Bacillus subtilis (strain 168)), P80244 | purified B. subtilis ClpP, FRET peptide cleavage, 20 min | Potency, µM (highest dose often 57.5 µM) | actives 1.9% (n = 340,000) | AID 651965, 2013; active means well fitted falling curve with a large enough effect; inconclusive means small, poorly fitted or top-dose-only effect; inactive means no such curve, though single readings can be large or run the other way; further: the source files actives as falling curves though it sought activators and does not explain the sign; nearly all actives have a fitted effect of over 65% in size
Target sequence (P80244 whole entry, looked up): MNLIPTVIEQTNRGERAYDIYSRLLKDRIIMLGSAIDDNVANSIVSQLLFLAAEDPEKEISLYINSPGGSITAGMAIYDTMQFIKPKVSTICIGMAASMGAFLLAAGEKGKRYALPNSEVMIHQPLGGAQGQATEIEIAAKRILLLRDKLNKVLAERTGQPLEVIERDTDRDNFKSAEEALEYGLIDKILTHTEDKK
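FRET quenching reversal measured ClpP activation: 10 microg/mL B. subtilis ClpP at pH 8 with the FRET-FV decapeptide, read at 430 nm after 320 nm excitation. The 20-min minus 0-min signal was scaled between DMSO/no-enzyme wells and ADEP (5.8 microM final).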
IL-2 act = activates IL-2 in a cell-based reporter assay; IL-2 activation reporter assay, cell-based qHTS; stimulated with anti-CD3/CD4/CD28 beads; in transgenic mouse T cells; activation, % (series mostly up to about 46 µM); actives 0.065% (n = 360,000); AID 652025; in the data active means activation above about 50%; inconclusive means mostly about 30% to 49%
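Screening format: compound pinned onto unstimulated transgenic mouse T cells, 60 min incubation, then anti-CD3/anti-CD4/anti-CD28 bead stimulation for 18 hours at 37 degrees C, followed by EGFP and DsRed detection.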
Large screens that a line does not name were inactive; ! = repeats disagree. Sampled rows, rich in hits. Any-hit rate of the full collection: about 1.9%. Unless noted, the call rests on the fitted dose curve; in most records, active means well fitted curve in the direction sought with a large enough effect; inconclusive means small, poorly fitted or top-dose-only effect, or another doubt; inactive means no such curve, though single readings can be large; an effect the other way counts as inactive or inconclusive.

COc1ccc(C2c3c(nc(C)[nH]c3=O)Oc3ccc4ccccc4c32)cc1OC (stereo unspecified)	none (no result: USP2a block, Integrin act MD, PKM2 activator, ClpP mod, IL-2 act)
CC(=O)Cn1ncc(N2CCCCC2)c(Cl)c1=O	Integrin act MD inconclusive
CC1=C/C(=C\c2ccc(N(C)C)cc2)c2ccccc21	none (no result: USP2a block, Integrin act MD, PKM2 activator, Pin1 inh, IL-2 act)
CCS(=O)(=O)NCCc1cc2ccc(C)cc2[nH]c1=O	ClpP mod 28µM
Cn1cccc1C(=O)NC(=O)COC(=O)CC12CC3CC(CC(Br)(C3)C1)C2	ClpP mod 28µM
Cc1ccc(-n2ncc3c(N4CCCC(C)C4)ncnc32)c(C)c1 (stereo unspecified)	none
Nc1c2c(nc3ccccc13)N(c1ccccc1)CC2	ClpP mod 16µM
CCOC(=O)c1cc(C#N)c(N2CCN(C)CC2)nc1-c1ccccc1	none (no result: ClpP mod)
Cc1ccc2nc(-c3ccccn3)oc2c1	none
N#Cc1cc(-c2ccc(Cl)cc2)cn(Cc2c(Cl)cccc2Cl)c1=O	Integrin act MD inconclusive, ClpP mod 25µM
Cc1ccc(S(=O)(=O)Nc2ccc3ccccc3c2)cc1	none (no result: USP2a block, PKM2 activator)
Cc1ccc(NS(=O)(=O)c2cc3c(cc2F)NC(=O)CC3)cc1C	none (no result: USP2a block, Integrin act MD, PKM2 activator, ClpP mod, IL-2 act)
Cc1ccc(S(=O)(=O)NCCCCCC(=O)Nc2ccccc2)cc1	ClpP mod 28µM
COCCN(C(=O)/C=C/c1cccc([N+](=O)[O-])c1)c1c(N)n(Cc2ccccc2)c(=O)[nH]c1=O	PKM2 activator 3.2µM (no result: ClpP mod)
CCOC(=O)COc1ccc2nsnc2c1Cl	ClpP mod 35µM
CCOc1cccc(C2Nc3ccccc3-c3cc(C)nn32)c1O (stereo unspecified)	Pin1 inh inconclusive (no result: USP2a block, Integrin act MD, PKM2 activator, IL-2 act)
Nc1ccc(S(=O)(=O)N2CCN(S(=O)(=O)c3c(F)cccc3F)CC2)cc1	none (no result: USP2a block, Integrin act MD, PKM2 activator, ClpP mod, IL-2 act)
C=CC1=C2C=C(C3CC3)N(CCCCO)C=C2C(=O)C(C)(OC(=O)c2ccco2)C1=O (stereo unspecified)	none (no result: USP2a block, Integrin act MD, Pin1 inh, ClpP mod, IL-2 act)
CN(c1cccc(NC(=O)CN2C(=O)c3ccccc3S2(=O)=O)c1)S(C)(=O)=O	ClpP mod 28µM
CCOc1cc(S(=O)(=O)N2CCN(S(=O)(=O)CC)CC2)c(OCC)cc1-n1cnnn1	none
Cc1cc2nc(-c3ccc(SCC(=O)N4CCOCC4)nc3)[nH]c2cc1C	ClpP mod 3.2µM
Cc1cc(NC(=O)NC(=O)c2ccccc2NC(=O)CN(C)C)ccc1Oc1ncc(Br)cn1	none (no result: USP2a block, PKM2 activator)
Cc1ccc(-n2ncc3c(N4CCCC4)ncnc32)c(C)c1	PKM2 activator 25.1µM
Cc1ccc(O)c(CO)n1	none (no result: ClpP mod)
Cc1c(C(=O)C(=O)N2CCN(C)CC2)c2ccccc2n1C	ClpP mod 12.6µM
Cc1c(P(=S)(c2ccccc2)c2ccccc2)c2ccccc2n1C/C=C/c1ccccc1	none (no result: USP2a block, Integrin act MD, PKM2 activator, ClpP mod, IL-2 act)
C[C@@H]1C(=O)O[C@@H]1[C@@H](C)CO[Si](c1ccccc1)(c1ccccc1)C(C)(C)C	none (no result: USP2a block, Integrin act MD, PKM2 activator, ClpP mod, IL-2 act)
CCCn1c2c(c(O)c(C(=O)Nc3ccc(OC)cc3)c1=O)CCCC2	ClpP mod 28µM
C1NNCC12CNNC2	none (no result: USP2a block, Integrin act MD, PKM2 activator, Pin1 inh, IL-2 act)
Cc1ccc(SCC(=O)Nc2ccc(-c3nc4ccccc4[nH]3)cc2)cc1	Pin1 inh inconclusive, ClpP mod 25µM
Cn1cccc1C(=O)NC(=O)COC(=O)CC12CC3CC(CC(C3)C1)C2	none
O=C(Cn1c(-c2cccs2)cc2ccccc21)N1CCN(c2ccc(Cl)cc2)CC1	ClpP mod 10µM (no result: USP2a block, Integrin act MD, PKM2 activator, IL-2 act)
CCCc1nc(-c2cc3ccc(C)cc3[nH]c2=O)no1	ClpP mod 28µM
CCCCCc1cc[n+](CC(=O)c2ccccc2)cc1	none (no result: USP2a block, Integrin act MD, PKM2 activator, Pin1 inh, IL-2 act)
C/C=C\C1=CCCC1Nc1ncnc2ccc(-c3c(C)noc3C)cc12 (stereo unspecified)	none (no result: USP2a block, Integrin act MD, PKM2 activator, ClpP mod, IL-2 act)
Cc1nc2ccc(N)cc2c(=O)n1Cc1ccc(Cl)cc1	ClpP mod 35µM
CN(C)C(=O)COc1ccc2ccc(=O)oc2c1	ClpP mod 32µM
COc1ccc(OCc2cc(=O)[nH]c3ccccc23)cc1	ClpP mod 16µM
Oc1ccccc1C1C=C(c2ccc3c(c2)OCO3)NC(c2cccc(Cl)c2)N1 (stereo unspecified)	none (no result: USP2a block, Integrin act MD, PKM2 activator, IL-2 act)
Cc1ccc(CNC(=O)CCCc2cn(C)c3ccccc23)cc1	ClpP mod 28µM (no result: PKM2 activator)
CC(C)(C)c1ccc(S(=O)(=O)NCC(=O)Nc2ccc(-c3nc4ccccc4s3)cc2)cc1	ClpP mod 5µM
CCNc1nnc(-c2ccc(C)cc2)o1	Pin1 inh inconclusive, ClpP mod 20µM
COc1ccc(Cc2nc3c4c(ncn3n2)Oc2ccc3ccccc3c2C4c2ccc(OC)c(OC)c2)cc1 (stereo unspecified)	ClpP mod 13µM
CC(=O)N/C(=C/c1ccccc1)c1sc2ccccc2[n+]1CCCCI	none (no result: USP2a block, Integrin act MD, PKM2 activator, Pin1 inh, IL-2 act)
CCCN(C(=O)c1cc2c(s1)CCC2)c1c(N)n(Cc2ccccc2)c(=O)[nH]c1=O	Integrin act MD inconclusive, PKM2 activator 22µM, Pin1 inh inconclusive
Cc1ccc(N(Cc2cc3ccc(C)cc3[nH]c2=O)S(C)(=O)=O)c(C)c1	PKM2 activator 22µM
CCCCCCNC(=O)C(C#N)c1nc2ccccc2nc1N1CCCC1 (stereo unspecified)	USP2a block inconclusive, Pin1 inh inconclusive, IL-2 act inconclusive
O=S(=O)(Nc1ccc2ccccc2c1)c1ccccc1	ClpP mod 14µM
Cc1ccc(-c2csc3ncnc(Oc4ccc5c(C)cc(=O)oc5c4)c23)cc1	ClpP mod 28µM
COC(=O)c1sccc1-c1ccc(/C=N/OC(=O)c2ccccc2)o1	ClpP mod 32µM
O=C(CCS(=O)(=O)c1ccccc1)Nc1ccc(-c2nc3ccccc3s2)cc1	PKM2 activator inconclusive (no result: ClpP mod)
O=C1C[C@H]2C=CCc3cccc(c32)CN1Cc1ccc(Br)cc1	none (no result: USP2a block, Integrin act MD, PKM2 activator, Pin1 inh, IL-2 act)
COc1cc2c(NC3CCN(C(C)C)CC3)nc(N3CCCN(C)CC3)nc2cc1OCCCN1CCCC1	none (no result: USP2a block, Integrin act MD, PKM2 activator, Pin1 inh, IL-2 act)
CC[N+]1(CC(=O)c2ccc(OC)cc2)CCCCC1	none (no result: USP2a block, Integrin act MD, PKM2 activator, Pin1 inh, IL-2 act)
CC1CCN(c2nc(-c3ccc(C(C)(C)C)cc3)nc3ccccc23)CC1	ClpP mod inconclusive (no result: USP2a block, Integrin act MD, PKM2 activator, IL-2 act)
Cc1nnc(NCc2ccco2)c2ccccc12	ClpP mod 25µM
COc1cc(/C=C/c2ccnc3ccccc23)cc(OC)c1OC	none (no result: USP2a block, Integrin act MD, PKM2 activator, Pin1 inh, IL-2 act)
Nc1ccccc1C(=O)NC(=O)Nc1ccc(Oc2ncc(Br)cn2)c(Cl)c1	ClpP mod 22µM (no result: USP2a block, PKM2 activator)
